Screening results: PubChem BioAssay, several laboratories
ALR H2O2 inh = human ALR oxidase inhibition via reduced H2O2. purified ALR, DTT oxidation, H2O2 HRP-luminol luminescence. AID 485317. hit rate 3.8% among 290,000. P55789. inhibition, % (concentration not given with the values);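 active = mean replicate inhibition above about 79%, with every replicate also reaching it, limit read from the data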
Target sequence (P55789 whole entry, looked up): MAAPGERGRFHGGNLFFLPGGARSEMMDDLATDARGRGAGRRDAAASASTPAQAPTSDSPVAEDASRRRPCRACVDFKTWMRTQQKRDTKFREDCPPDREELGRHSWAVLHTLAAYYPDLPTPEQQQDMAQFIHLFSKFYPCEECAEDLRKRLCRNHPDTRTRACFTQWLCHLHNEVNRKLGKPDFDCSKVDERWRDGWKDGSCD
MIN6 prolif = inducers of beta-cell replication in MIN6 cells. MIN6 cells proliferation, ATPlite luminescence, 48 h; cells starved in 0.2% serum; 100% = growth in 10% serum. proliferation, % at 10 µM. hit rate 0.29% among 330,000;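 active = compounds whose signal lies at least 3.5 SD above the mean of all wells on their plate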
GASC-1 inh = blocks human GASC-1 demethylase activity; hit rate 0.069% among 330,000; GST-JMJD2C(1-420) H3K9me3 demethylation, DELFIA europium; Q9H3R0; AID 2099; inhibition, % at 2.35 µM;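 active = more than half of a compound's replicate wells show inhibition beyond 50%, single wells judged on their own value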;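 note: signal counts dimethyl H3K9 product captured on neutravidin plate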
Target sequence (Q9H3R0 1-420 limits assumed): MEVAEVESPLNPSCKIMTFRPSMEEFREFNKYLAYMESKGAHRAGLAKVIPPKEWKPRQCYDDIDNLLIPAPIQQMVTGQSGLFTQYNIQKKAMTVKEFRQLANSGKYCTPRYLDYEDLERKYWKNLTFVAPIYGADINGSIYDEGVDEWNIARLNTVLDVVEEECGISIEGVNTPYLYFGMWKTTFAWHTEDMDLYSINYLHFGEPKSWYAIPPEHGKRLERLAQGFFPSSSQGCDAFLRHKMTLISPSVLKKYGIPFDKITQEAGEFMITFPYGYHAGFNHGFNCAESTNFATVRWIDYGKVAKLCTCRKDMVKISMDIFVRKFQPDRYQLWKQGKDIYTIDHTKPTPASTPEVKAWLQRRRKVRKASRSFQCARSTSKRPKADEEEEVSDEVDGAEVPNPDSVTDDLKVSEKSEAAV
Exocytosis inh = blocks lytic granule exocytosis. TALL-104 LAMP-1 surface exposure, flow cytometry; cells stimulated with thapsigargin and PMA. inhibition, % at 10 µM. hit rate 0.66% among 360,000. AID 651702;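 active = inhibition above about 55%, limit read from the data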
PfM18AAP inh-1 = PfM18AAP enzyme inhibition; inhibition, % at 7.35 µM; recombinant PfM18AAP, H-Glu-NHMec fluorogenic cleavage; hit rate 1.2% among 290,000;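 active = inhibition above the campaign mean inhibition over all tested compounds plus 3 SD, cut at about 28% in these data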
SMARCA2 activ = SMARCA2 function activation, primary screen. hit rate 1% among 370,000. activation, % at 9.1 µM. MG213 cells, MMTV-luciferase reporter, dexamethasone, overnight; in the data active = activation above about 7.8%
PfM18AAP inh-2 = PfM18AAP inhibition, confirmation; shares compounds with PfM18AAP inh-1; hit rate 28% among 2,400; inhibition, % at 7.35 µM; recombinant PfM18AAP, H-Glu-NHMec fluorogenic cleavage;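 active = mean inhibition over replicate wells above the hit cutoff set for the earlier primary screen, cut at about 29% in these data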
CTSL1 counter = counter-screen for PFM18AAP inhibitors: confirmation of human cathepsin L inhibitors; inhibition, % at 5.96 µM; AID 2178; purified cathepsin L1, Z-Leu-Arg-MCA fluorescence; shares compounds with PfM18AAP inh-1; 2,400 tested, under 10 active;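 active = average inhibition across replicates above the hit cutoff set in the earlier primary screen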
Each line names hits and unclear results; the compound was inactive in the other large screens (follow-up assays come after a bar, where shown). Hits are enriched below; roughly 5.4% of the tested compounds scored in any of these assays.

Cc1ccc2c(c1)N(CCCC(=O)N(C)Cc1ccccc1F)C(=O)CO2	none (no result: ALR H2O2 inh, MIN6 prolif, GASC-1 inh, Exocytosis inh, PfM18AAP inh-1)
O=C(Nc1ccc(Cl)cc1Cl)Nn1cnnc1	PfM18AAP inh-1 83 | PfM18AAP inh-2 77 | CTSL1 counter inactive
CCc1nnc(N/N=C/c2c(Cl)cccc2Cl)n1N	PfM18AAP inh-1 56 | PfM18AAP inh-2 inactive | CTSL1 counter inactive
O=C(CNC(=O)c1cccs1)NCC(=O)OCC(=O)c1ccc([N+](=O)[O-])cc1	ALR H2O2 inh 96, PfM18AAP inh-1 46 | PfM18AAP inh-2 inactive | CTSL1 counter inactive
CN(C)c1ccc(/C=N\NC(=O)CC#N)cc1	PfM18AAP inh-1 50.4 | PfM18AAP inh-2 inactive | CTSL1 counter inactive
CCN1C(=O)c2cccc3c(S(=O)(=O)N4CCNCC4)ccc1c23	none (no result: PfM18AAP inh-1)
Cc1ccc(-n2cccc2/C=N/n2cnnc2)cc1Cl	PfM18AAP inh-1 39 | PfM18AAP inh-2 inactive | CTSL1 counter inactive
CC(=O)c1c(C)[nH]c(C(=O)NCCc2ccc(Cl)cc2)c1C	PfM18AAP inh-1 61 (no result: ALR H2O2 inh) | PfM18AAP inh-2 inactive | CTSL1 counter inactive
Cc1ccc(Cn2cc(CN3[C@@H](CC(C)C)COc4cc(Br)ccc4S3(=O)=O)nn2)cc1	none (no result: ALR H2O2 inh, MIN6 prolif, GASC-1 inh, Exocytosis inh, PfM18AAP inh-1)
O=C(NC1CCCCC1)C(c1ccc(O)c(O)c1)N(C(=O)Cn1nnc2ccccc21)c1cccc(O)c1 (configuration not stated)	PfM18AAP inh-1 86 | PfM18AAP inh-2 83 | CTSL1 counter inactive
CC(=O)c1cc(-c2ccc(Oc3ccccc3)cc2)c(=O)n2c1CCC2	none (no result: ALR H2O2 inh, MIN6 prolif, GASC-1 inh, Exocytosis inh, PfM18AAP inh-1)
Cc1nc(/C(=N/O)C(N)=O)cs1	PfM18AAP inh-1 48 | PfM18AAP inh-2 38 | CTSL1 counter inactive
CCCCNC(=O)C1CCCN1C(=O)Nc1ccc2c(c1)OCO2 (configuration not stated)	none (no result: ALR H2O2 inh, MIN6 prolif, GASC-1 inh, Exocytosis inh, PfM18AAP inh-1)
Cc1ccc(C(=S)N2CCN(Cc3ccccc3)CC2)s1	PfM18AAP inh-1 35.2 | PfM18AAP inh-2 inactive | CTSL1 counter inactive
Cn1ccnc1CN1CCC[C@]2(CC[C@H](CCC#N)O2)C1	none (no result: ALR H2O2 inh, MIN6 prolif, GASC-1 inh, Exocytosis inh, PfM18AAP inh-1)
O=C(Cc1c[nH]c2ccccc12)N/N=C/c1ccc(F)cc1	none
CCc1nc2ccc(C(=O)NCc3ccc(OC)cc3)cn2c1N(C)Cc1ccc(OC)cc1	none (no result: ALR H2O2 inh, MIN6 prolif, GASC-1 inh, PfM18AAP inh-1)
CC1N(C)c2cccc3cccc(c23)N1C	none (no result: ALR H2O2 inh)
Oc1ccc(C(=S)N2CCN(Cc3ccccc3)CC2)cc1	PfM18AAP inh-1 53.6 | PfM18AAP inh-2 inactive | CTSL1 counter inactive
CCCn1c(-c2ccc(F)cc2)n[nH]c1=S	PfM18AAP inh-1 35 | PfM18AAP inh-2 inactive | CTSL1 counter inactive
CCCC(=O)Nc1ccc(C(=O)N/N=C2\CC(=O)CC(C)(C)C2)cc1	PfM18AAP inh-1 39 | PfM18AAP inh-2 inactive | CTSL1 counter inactive
C=CCN1[C@H](Cc2ccccc2)COc2cc(F)ccc2S1(=O)=O	none (no result: ALR H2O2 inh, MIN6 prolif, GASC-1 inh, Exocytosis inh, PfM18AAP inh-1)
Cc1ccc(C(=O)Nn2cnnc2)c(Cl)c1	PfM18AAP inh-1 49 (no result: ALR H2O2 inh) | PfM18AAP inh-2 42 | CTSL1 counter inactive
Cc1ccsc1C(=O)NNC(=O)C1CCCCC1C(=O)O (configuration not stated)	none
COc1cc(C(C[N+](=O)[O-])c2c(C)cc3ccccn23)ccc1O (configuration not stated)	PfM18AAP inh-1 40 | PfM18AAP inh-2 inactive | CTSL1 counter inactive
N#Cc1ccccc1NCCCN1CCC(C(O)(c2ccccc2)c2ccccc2)CC1	none (no result: ALR H2O2 inh, MIN6 prolif, GASC-1 inh, Exocytosis inh, PfM18AAP inh-1)
CN(C)c1ccc(C2Nc3cccc4cccc(c34)N2)cc1	PfM18AAP inh-1 37 | PfM18AAP inh-2 inactive | CTSL1 counter inactive
COC(=O)C[C@H]1CC[C@@H]2[C@H](COc3ccc(NS(C)(=O)=O)cc3C(=O)N2C)O1	none (no result: ALR H2O2 inh, MIN6 prolif, GASC-1 inh, Exocytosis inh, PfM18AAP inh-1)
Cc1cccc(C(=O)NNC(=O)c2c(-c3ccccc3Cl)noc2C)c1O	PfM18AAP inh-1 39 | PfM18AAP inh-2 inactive | CTSL1 counter inactive
O=C(NC1CCC(O)CC1)c1ccc(-c2ccc([N+](=O)[O-])cc2)o1 (configuration not stated)	PfM18AAP inh-1 33 | PfM18AAP inh-2 inactive | CTSL1 counter inactive
O=C(C1CC1)N1CCN(c2ccc(O)cc2)CC1	ALR H2O2 inh 99.5, PfM18AAP inh-1 43.1 | PfM18AAP inh-2 inactive | CTSL1 counter inactive
Cc1onc(-c2c(Cl)cccc2Cl)c1C(=O)Nn1cnnc1	PfM18AAP inh-1 45 | PfM18AAP inh-2 37 | CTSL1 counter inactive
Oc1ccc(Cl)cc1CNc1ccccn1	none (no result: ALR H2O2 inh)
COc1ccc(Cn2c(C)cc(O)cc2=O)cc1	none (no result: ALR H2O2 inh, MIN6 prolif, GASC-1 inh, Exocytosis inh, PfM18AAP inh-1)
COC(=O)[C@]12C[C@H](CC(=O)N3CCSCC3)C(=O)N(Cc3cccc4ccccc34)C1=C[C@H](C(C)C)O[C@@H]2C1CC1	none (no result: ALR H2O2 inh, MIN6 prolif, GASC-1 inh, Exocytosis inh, PfM18AAP inh-1)
CN1/C(=C\C(=O)COC(=O)c2ccc(O)c(O)c2)C(C)(C)c2ccccc21	ALR H2O2 inh 99, PfM18AAP inh-1 45 (no result: Exocytosis inh) | PfM18AAP inh-2 inactive | CTSL1 counter inactive
O=C(NNc1cc(Cl)cc(Cl)c1)c1cccs1	PfM18AAP inh-1 37 | PfM18AAP inh-2 33 | CTSL1 counter inactive
FC(F)(F)c1cccc(Cn2ccc3ccc(-c4ccc5ccn(Cc6cccc(C(F)(F)F)c6)c5c4)cc32)c1	none (no result: ALR H2O2 inh, MIN6 prolif, GASC-1 inh, Exocytosis inh, PfM18AAP inh-1)
CCN(CC)S(=O)(=O)c1ccc2oc(SCC(=O)NC3CC3)nc2c1	PfM18AAP inh-1 32 | PfM18AAP inh-2 inactive | CTSL1 counter inactive
CC(C)C(=O)Nc1cccc(NC(=O)c2cccc([N+](=O)[O-])c2)c1	none
Cc1ccc2c(c1)-c1c(ssc1=S)C(C)(C)N2C(=O)c1ccco1	PfM18AAP inh-1 40 | PfM18AAP inh-2 inactive | CTSL1 counter inactive
CN1CCc2c(sc3nc(SCC(=O)NCc4ccco4)n(-c4ccccc4)c(=O)c23)C1	PfM18AAP inh-1 39 | PfM18AAP inh-2 inactive | CTSL1 counter inactive
COc1cc(NC(=O)c2noc3c2CCCC3)c(OC)cc1Cl	none (no result: SMARCA2 activ)
COc1cc2ccc(=O)oc2c(O)c1OCC=C(C)C	ALR H2O2 inh inconclusive, PfM18AAP inh-1 40 | PfM18AAP inh-2 inactive | CTSL1 counter inactive
O=C(CCC(=O)OCC(=O)c1ccc([N+](=O)[O-])cc1)Nc1ccccc1Cl	PfM18AAP inh-1 40.0 (no result: SMARCA2 activ) | PfM18AAP inh-2 inactive | CTSL1 counter inactive
Cc1ccc(N2CC(C(=O)OCC(=O)c3ccc([N+](=O)[O-])cc3)CC2=O)cc1 (configuration not stated)	PfM18AAP inh-1 38 (no result: ALR H2O2 inh) | PfM18AAP inh-2 inactive | CTSL1 counter inactive
CCn1c(/C=C/c2ccc(O)c(O)c2)nc2ccccc2c1=O	ALR H2O2 inh 100, PfM18AAP inh-1 54 | PfM18AAP inh-2 43 | CTSL1 counter inactive
O=C(Nc1ccc(F)cc1)OC1CC2CC1[C@H]1CCCCN1C2 (some centres not stated)	none (no result: ALR H2O2 inh, MIN6 prolif, GASC-1 inh, Exocytosis inh, PfM18AAP inh-1)
